According to the supplement of paper PMC11732987, “Enantioselective OTUD7B fragment discovery through chemoproteomics screening and high-throughput optimisation” (Communications Chemistry, 2025):

Experiments:
Experiment in all cases: log2 ratio of Biotin-Ahx-Ub-VS probe labelling (fragment/DMSO); higher = less target engagement (more negative = stronger competition), active = hit call of the paper (q ≤ 0.05, log2 ratio ≤ -1)
Settings in all cases: compound concentration: 200 uM; treatment time: 3 h
[1] = biological target: T1, OTUD6B (UniProt Q8N6M0)
T1 sequence (whole entry): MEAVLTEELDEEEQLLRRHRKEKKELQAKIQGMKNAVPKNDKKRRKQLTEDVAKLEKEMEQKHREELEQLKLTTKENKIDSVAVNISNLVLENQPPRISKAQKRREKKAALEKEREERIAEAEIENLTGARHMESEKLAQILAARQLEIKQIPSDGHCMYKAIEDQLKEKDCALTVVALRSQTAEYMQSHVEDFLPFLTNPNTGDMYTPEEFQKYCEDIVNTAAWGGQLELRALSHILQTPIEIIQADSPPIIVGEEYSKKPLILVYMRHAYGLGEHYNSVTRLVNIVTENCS
Outline: (§1)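 In triplicate, 495 µg of HEK293T lysate per sample was incubated with fragment at 200 µM or vehicle for 3 h. Biotin-Ahx-Ub-VS was then added to 0.5 µM final for 1 h, and labelled DUBs were captured with NeutrAvidin, digested with LysC and trypsin, and measured by diaPASEF LC-MS/MS. Data are average log2 fragment/vehicle ratios by unpaired t-test from global-median-normalised Spectronaut label-free quantities, restricted to proteins with ≥2 unique peptides.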

[2] = biological target: T2, OTUD7B (UniProt Q6GQQ9)
T2 sequence (whole entry): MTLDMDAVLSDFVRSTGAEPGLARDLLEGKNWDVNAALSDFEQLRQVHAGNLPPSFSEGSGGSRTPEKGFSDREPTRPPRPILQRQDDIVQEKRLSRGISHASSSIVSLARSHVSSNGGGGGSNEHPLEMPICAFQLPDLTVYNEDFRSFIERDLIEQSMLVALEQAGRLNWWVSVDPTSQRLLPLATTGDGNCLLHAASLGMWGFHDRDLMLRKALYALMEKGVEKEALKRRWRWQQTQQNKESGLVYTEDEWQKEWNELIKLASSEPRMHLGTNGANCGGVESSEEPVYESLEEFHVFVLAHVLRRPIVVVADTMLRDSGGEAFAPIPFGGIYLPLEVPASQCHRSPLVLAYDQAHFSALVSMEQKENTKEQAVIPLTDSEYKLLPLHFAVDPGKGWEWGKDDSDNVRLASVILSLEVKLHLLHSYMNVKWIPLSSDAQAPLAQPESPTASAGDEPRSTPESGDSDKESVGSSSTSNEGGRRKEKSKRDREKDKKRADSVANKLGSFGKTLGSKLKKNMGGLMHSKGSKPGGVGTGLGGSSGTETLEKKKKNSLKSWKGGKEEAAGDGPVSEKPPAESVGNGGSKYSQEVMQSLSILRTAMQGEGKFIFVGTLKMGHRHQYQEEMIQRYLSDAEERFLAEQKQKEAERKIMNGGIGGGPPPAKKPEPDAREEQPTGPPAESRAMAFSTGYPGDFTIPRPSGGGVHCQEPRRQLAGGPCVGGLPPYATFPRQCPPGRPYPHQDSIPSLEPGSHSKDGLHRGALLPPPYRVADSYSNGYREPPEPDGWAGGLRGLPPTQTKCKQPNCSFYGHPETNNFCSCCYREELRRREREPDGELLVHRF
Outline: as §1

[3] = biological target: PRPF8 (UniProt Q6P2Q9)
Outline: as §1

[4] = biological target: T3, PSMD7 (UniProt P51665)
T3 sequence (whole entry): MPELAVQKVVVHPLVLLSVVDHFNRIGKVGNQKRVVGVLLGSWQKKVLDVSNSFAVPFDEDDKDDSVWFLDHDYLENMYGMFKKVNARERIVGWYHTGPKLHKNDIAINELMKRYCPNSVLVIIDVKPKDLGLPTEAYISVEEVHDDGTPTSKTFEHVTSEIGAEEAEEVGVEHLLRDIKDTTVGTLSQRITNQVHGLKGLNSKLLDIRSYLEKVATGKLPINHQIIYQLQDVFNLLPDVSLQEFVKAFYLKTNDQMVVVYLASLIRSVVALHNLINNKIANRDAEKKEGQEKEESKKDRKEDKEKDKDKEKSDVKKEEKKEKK
Outline: as §1

[5] = biological target: UCHL1 (UniProt P09936)
Outline: as §1

[6] = biological target: T4, UCHL3 (UniProt P15374)
T4 sequence (whole entry): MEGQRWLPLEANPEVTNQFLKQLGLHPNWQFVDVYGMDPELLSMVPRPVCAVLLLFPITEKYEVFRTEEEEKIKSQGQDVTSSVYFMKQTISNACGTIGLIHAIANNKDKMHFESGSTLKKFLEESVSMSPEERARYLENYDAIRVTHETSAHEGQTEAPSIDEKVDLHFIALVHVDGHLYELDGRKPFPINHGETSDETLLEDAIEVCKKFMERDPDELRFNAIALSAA
Outline: as §1

[7] = biological target: T5, UCHL5 (UniProt Q9Y5K5)
T5 sequence (whole entry): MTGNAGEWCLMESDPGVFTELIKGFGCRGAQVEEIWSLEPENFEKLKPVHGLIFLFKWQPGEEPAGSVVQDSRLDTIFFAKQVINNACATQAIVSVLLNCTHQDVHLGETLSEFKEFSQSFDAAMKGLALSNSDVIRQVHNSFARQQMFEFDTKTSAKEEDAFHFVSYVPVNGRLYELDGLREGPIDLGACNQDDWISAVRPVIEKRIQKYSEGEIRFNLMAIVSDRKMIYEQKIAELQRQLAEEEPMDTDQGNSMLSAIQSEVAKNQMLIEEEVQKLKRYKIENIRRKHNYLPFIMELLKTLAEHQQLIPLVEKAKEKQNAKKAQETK
Outline: as §1

[8] = biological target: USP10 (UniProt Q14694)
Outline: as §1

[9] = biological target: T6, USP15 (UniProt Q9Y4E8)
T6 sequence (whole entry): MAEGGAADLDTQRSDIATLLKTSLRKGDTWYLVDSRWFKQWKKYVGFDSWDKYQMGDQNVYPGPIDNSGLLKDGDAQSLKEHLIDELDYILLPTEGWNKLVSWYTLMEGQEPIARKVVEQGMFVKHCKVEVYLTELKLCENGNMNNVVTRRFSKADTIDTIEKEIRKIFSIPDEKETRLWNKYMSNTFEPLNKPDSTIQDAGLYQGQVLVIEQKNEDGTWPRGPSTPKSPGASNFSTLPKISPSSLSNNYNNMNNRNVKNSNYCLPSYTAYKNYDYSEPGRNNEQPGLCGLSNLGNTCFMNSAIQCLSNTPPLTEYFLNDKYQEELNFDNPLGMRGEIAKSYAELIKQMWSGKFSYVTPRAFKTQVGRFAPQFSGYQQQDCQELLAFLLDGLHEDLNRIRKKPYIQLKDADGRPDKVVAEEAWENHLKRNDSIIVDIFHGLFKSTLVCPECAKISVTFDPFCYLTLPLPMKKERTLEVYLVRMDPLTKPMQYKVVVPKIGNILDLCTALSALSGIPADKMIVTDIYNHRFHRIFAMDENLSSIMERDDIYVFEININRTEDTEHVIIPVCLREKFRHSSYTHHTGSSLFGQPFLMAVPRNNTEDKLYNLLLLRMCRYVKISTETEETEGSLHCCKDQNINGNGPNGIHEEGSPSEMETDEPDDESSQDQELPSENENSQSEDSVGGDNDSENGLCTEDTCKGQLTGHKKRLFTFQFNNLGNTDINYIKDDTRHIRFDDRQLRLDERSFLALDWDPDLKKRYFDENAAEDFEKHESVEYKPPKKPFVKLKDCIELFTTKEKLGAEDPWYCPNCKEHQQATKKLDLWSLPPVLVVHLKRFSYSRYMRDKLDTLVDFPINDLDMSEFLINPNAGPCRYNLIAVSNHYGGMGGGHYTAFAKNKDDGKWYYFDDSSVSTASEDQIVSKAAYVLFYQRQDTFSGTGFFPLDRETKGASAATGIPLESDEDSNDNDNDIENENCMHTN
Outline: as §1

[10] = biological target: USP16 (UniProt Q9Y5T5)
Outline: as §1

Measured: log2 ratio of Biotin-Ahx-Ub-VS probe labelling

USP10, sequence (Q14694 whole entry): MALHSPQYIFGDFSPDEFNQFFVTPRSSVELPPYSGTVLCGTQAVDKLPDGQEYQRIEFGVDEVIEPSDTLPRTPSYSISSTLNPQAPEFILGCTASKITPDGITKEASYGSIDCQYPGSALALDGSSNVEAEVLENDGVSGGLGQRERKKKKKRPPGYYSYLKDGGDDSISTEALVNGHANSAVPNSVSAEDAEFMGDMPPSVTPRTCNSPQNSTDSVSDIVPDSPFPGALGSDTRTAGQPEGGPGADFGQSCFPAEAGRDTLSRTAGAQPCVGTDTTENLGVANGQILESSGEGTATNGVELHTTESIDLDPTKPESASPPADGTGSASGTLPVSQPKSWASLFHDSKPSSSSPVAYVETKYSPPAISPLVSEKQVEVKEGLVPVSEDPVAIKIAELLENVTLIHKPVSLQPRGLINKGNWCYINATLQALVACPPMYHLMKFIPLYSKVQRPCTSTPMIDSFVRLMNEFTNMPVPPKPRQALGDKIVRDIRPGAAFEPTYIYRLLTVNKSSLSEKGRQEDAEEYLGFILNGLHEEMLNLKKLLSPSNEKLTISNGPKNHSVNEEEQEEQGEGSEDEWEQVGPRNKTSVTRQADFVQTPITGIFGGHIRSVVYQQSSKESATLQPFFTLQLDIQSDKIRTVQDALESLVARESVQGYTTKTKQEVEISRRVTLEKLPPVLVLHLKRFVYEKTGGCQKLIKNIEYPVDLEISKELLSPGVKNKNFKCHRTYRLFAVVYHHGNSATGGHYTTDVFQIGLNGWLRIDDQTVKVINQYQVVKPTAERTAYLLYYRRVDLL
UCHL1, sequence (P09936 whole entry, looked up): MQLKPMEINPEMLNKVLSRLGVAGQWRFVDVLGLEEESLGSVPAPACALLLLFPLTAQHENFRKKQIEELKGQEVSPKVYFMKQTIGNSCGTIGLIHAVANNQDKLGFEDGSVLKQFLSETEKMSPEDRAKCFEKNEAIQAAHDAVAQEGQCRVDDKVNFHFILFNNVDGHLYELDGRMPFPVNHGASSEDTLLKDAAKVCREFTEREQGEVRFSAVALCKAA
USP16, sequence (Q9Y5T5 whole entry, looked up): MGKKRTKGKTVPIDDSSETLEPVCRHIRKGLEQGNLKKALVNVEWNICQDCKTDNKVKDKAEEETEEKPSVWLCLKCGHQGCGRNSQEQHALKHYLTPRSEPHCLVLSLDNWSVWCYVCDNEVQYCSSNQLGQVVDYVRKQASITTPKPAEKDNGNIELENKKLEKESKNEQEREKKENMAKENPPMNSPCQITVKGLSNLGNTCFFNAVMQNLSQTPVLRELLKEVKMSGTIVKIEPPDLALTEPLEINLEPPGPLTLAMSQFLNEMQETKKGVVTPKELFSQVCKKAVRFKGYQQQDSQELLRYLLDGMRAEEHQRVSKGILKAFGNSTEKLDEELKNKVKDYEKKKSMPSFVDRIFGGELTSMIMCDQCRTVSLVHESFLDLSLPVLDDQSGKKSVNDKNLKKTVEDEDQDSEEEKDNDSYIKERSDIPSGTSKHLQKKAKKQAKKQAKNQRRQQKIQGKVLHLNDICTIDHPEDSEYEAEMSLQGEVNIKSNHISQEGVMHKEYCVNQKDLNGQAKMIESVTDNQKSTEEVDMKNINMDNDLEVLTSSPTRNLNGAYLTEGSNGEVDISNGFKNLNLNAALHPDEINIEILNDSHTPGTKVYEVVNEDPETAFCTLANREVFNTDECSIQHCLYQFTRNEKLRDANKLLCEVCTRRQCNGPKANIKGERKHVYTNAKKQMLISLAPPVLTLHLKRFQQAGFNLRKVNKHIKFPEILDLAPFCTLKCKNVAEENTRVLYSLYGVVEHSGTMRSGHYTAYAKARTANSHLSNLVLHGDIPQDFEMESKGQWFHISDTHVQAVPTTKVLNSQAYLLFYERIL

NS(=O)(=O)c1ccc(Cl)c(NC(=O)CCl)c1
active: [2] -1.63 | [5] -1.51
inactive: [1] -0.573 | [3] -0.153 | [4] -0.125 | [6] 0.209 | [7] -0.489 | [8] -0.299 | [9] -0.166 | [10] 0.0198
